An excerpt weighted towards active compounds, which were near 8% of everything screened.
HT1080-NT tox = qHTS for induction of synthetic lethality in tumor cells producing 2HG: qHTS for the HT-1080-NT fibrosarcoma cell line; HT-1080-NT fibrosarcoma viability, CellTiter-Glo ATP luminescence, 48 h; Potency, µM (series often up to 46.1 µM), for the others: at the highest dose activity, negative = less viability, hits mostly cytotoxic; 360,000 tested, 1.6% active; AID 686970, 2013;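 note: NT is the 2HG producing partner of a matched IDH1 knockdown line; 0% = DMSO-treated cells and -100% = media-only wells without cells; nearly all actives have a fitted effect of over 55% in size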
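HT-1080-NT fibrosarcoma cells (2HG-overproducing), 750 cells/well in RPMI with 5% FBS, dosed after 2 h and incubated 48 h at 37C. CellTiter-Glo luminescence normalized to DMSO and no-cell wells; concentration-response curves fitted and classed.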
HT1080 IDH1KD tx = qHTS for induction of synthetic lethality in tumor cells producing 2HG: qHTS for the HT-1080-IDH1KD cell line | HT-1080 IDH1 knockdown viability, ATP luminescence, 48 h | Potency, µM (highest dose often 46.1 µM), for inactives: at the highest dose activity, negative = toxicity, hits mostly cytotoxic | 360,000 tested, 2% active | AID 686971, 2013;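 note: 0% = DMSO wells and -100% = cell-free medium wells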
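HT-1080-IDH1KD cells (IDH1 knocked down), 750/well in RPMI with 5% FBS, treated with compound 48 h at 37 degrees C. Viability by CellTiter-Glo luminescence, normalised to DMSO and no-cell wells; concentration-response curves classed.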
KB-V1 MDR tox = qHTS assay for MDR1-selective chemotherapeutics: Primary screen using the drug-selected MDR subline cells KB-V1; 400,000 tested, 3.4% active; KB-V1 MDR cells viability, CellTiter-Glo, 72 h; Potency, µM (series often up to 46.1 µM), actives largely listed as cytotoxic; note: % is set by controls: 0 for no effect and ±100 for the full control effect; nearly all actives have a fitted effect of over 60% in size
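Readout: CellTiter-Glo luminescence, 10 min after addition. Cells: KB-V1 MDR subline, 72 h at 37 degrees C with compound. Analysis: corrected, normalized data fitted to concentration-effect curves.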
MCF10A rerep = A quantitative high throughput screen for small molecules that induce DNA re-replication in MCF 10a normal breast cells | 350,000 tested, 2.9% active | MCF 10A DNA re-replication, Hoechst nuclear intensity, 48 h | Potency, µM (titrated, usually from 46.1 µM), for inactives: at the top dose activity, positive = re-replication, usual class: activators; note: % of control where 0% means no effect; nearly all actives have a fitted effect of over 50% in size
SW480 rereplic = A quantitative high throughput screen for small molecules that induce DNA re-replication in SW480 colon adenocarcinoma cells; SW480 DNA re-replication, Hoechst DNA content imaging, 48 h; Potency, µM (highest dose often 46.1 µM), inactives show top-dose re-replication activation, most hits filed as activators; AID 624297, 2012; 340,000 tested, 1.8% active; note: % of control where 0% means no effect; nearly all actives have a fitted effect of over 55% in size
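Quantitative HTS format with DMSO vehicle controls; 48 hr drug incubation at 37 C, then 40 min Hoechst staining and scanning imager measurement at 405 nm excitation.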
KB-3-1 tox = qHTS assay for MDR1-selective chemotherapeutics: Primary screen using the parental adenocarcinoma cell KB-3-1 | 400,000 tested, 1.4% active | KB-3-1 viability, CellTiter-Glo ATP luminescence, 72 h | AID 1347075, 2019 | Potency, µM (top dose mostly 46.1 µM), hits mostly cytotoxic; note: % is set by controls: 0 for no effect and ±100 for the full control effect; nearly all actives have a fitted effect of over 60% in size
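Cytotoxicity in the drug-sensitive parental line KB-3-1 was scored as loss of CellTiter-Glo luminescence following 72 h incubation with compound. Values come from curve fitting of normalized concentration-response data.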
Starred values were filed as active, the others as inactive; i = inactive; ? = inconclusive; / = no result given; [ ] = another dose, or the depositor's remark. Calls come from the whole dose curve; as a rule, active = well fitted curve in the direction sought with a large enough effect; inconclusive = small, poorly fitted or top-dose-only effect, or another doubt; inactive = no such curve, though single readings can be large; an effect the other way counts as inactive or inconclusive. Potency is the fitted concentration of half-maximal effect.

SMILES | HT1080-NT tox | HT1080 IDH1KD tx | KB-V1 MDR tox | MCF10A rerep | SW480 rereplic | KB-3-1 tox
CCNS(=O)(=O)c1ccc(NS(=O)(=O)c2cc(C)ccc2C)cc1 | -8% | -4% | i | 7% | 1% | i
Cc1ccc(OCc2nc3c4c(ncn3n2)-c2ccccc2CC42CCCC2)cc1 | 7% | 8% | ? | -43% | -55% | i
CN(CC(=O)Nc1sc2c(c1C#N)CCCCC2)Cc1nc2ccccc2c(=O)[nH]1 | -7% | -16% | 16µM* | ? | -6% | i
O=C(c1ccc2c(c1)N(Cc1ccccc1)C(=O)c1ccccc1S2)N1CCCC1 | 9% | 2% | 2.3µM* | 17% | -8% | i
CN(C)CCCn1c2c3ccccc3ccc2c2oc(=O)c3ccccc3c21 | -1% | -26% | ? | 3.7µM* | 18µM* | ?
O=C(O)CCC(=O)Nc1sc2c(c1C(=O)Nc1ccccc1)CCCCC2 | 21µM* | ? | i | ? | -3% | ?
CC(C)[C@H](NC(=O)c1ccccc1)C(=O)OCC(=O)c1ccc(S(=O)(=O)N2CCCCC2)cc1 | 2% | 0% | 21µM* | 2% | -2% | i
Cc1cccc(NC(=O)CSc2nc3ccccc3nc2N2CCCC2)c1 | -27% | ? | ? | 21µM* | 25% | ?
COc1ccccc1-c1nn2c(=O)cc(CN3CCN(C(=O)/C=C/c4ccccc4)CC3)nc2s1 | / | / | i | / | / | i
Cc1cc2cc(C)c(NCCNC(=O)c3ccccc3)nc2cc1C | -19% | -14% | i | 2% | 12% | i
NS(=O)(=O)c1ccc(Oc2ccc(S(N)(=O)=O)cc2)cc1 | 6% | 1% | i | -24% | -4% | i
CCOC(=O)c1cnc(SCC(=O)Nc2cc(OC)cc(OC)c2)nc1N | -28% | ? | 2.3µM* | 13% | 0% | ?
COc1ccc(CNS(=O)(=O)CCNC(=O)c2ccccc2)cc1 | -9% | -12% | i | -1% | 1% | i
COc1ccc(C)cc1-n1nnnc1SCc1cc(=O)n2cc(C)ccc2n1 | -2% | -16% | 7.3µM* | ? | 8% | ?
Cc1cc(C)n(-c2nc3cc(Cl)ccc3nc2Nc2ccc(C)c(F)c2)n1 | / | / | i | / | / | i
CN(C)c1ccc(/C=N/N(CCO)C2=NS(=O)(=O)c3ccccc32)cc1 | 3% | -2% | i | 0% | -1% | i
Cc1ccnc(N2CCCC(C(=O)Nc3nnc(C)s3)C2)n1 (configuration not stated) | 16% | -8% | i | -5% | 4% | i
CC1c2cc3c(cc2CCN1CC(=O)Nc1ccccc1)OCCCO3 (configuration not stated) | -28% | -3% | ? | 0% | -1% | ?
Cc1nc2c(c(C)c1CCC(=O)NCc1ccccc1)c(=O)n(C)c(=O)n2C | / | / | i | / | / | i
CCCC[C@@H]1CNC(=S)N1CC1CCCCC1 | 6% | 2% | i | 17% | ? | i
CC1CN(c2nc3c(c(=O)n(Cc4ccc(Cl)c(Cl)c4)c(=O)n3C)n2C)CC(C)O1 (configuration not stated) | -7% | -16% | 5.2µM* | ? | ? | ?
Cc1cccc(/C=N/NC(=O)c2ccccc2OCc2cccc(Br)c2)n1 | -10% | ? | i | 18µM* | 19% | i
Cc1nn(-c2ccccc2)c(C)c1-c1cc(C(=O)N/N=C/c2ccc(O)cc2)[nH]n1 | ? | ? | i | 18µM* | 22% | ?
O=c1c(Cl)c(Nc2cccc(Cl)c2)cnn1-c1nc2ccccc2s1 | -5% | 5% | i | 8% | -2% | ?
O=C1CCCC[C@@H](CO)[C@H](O)C[C@H](c2ccccc2)O1 | -6% | -5% | i | / | / | i
SMILES | HT1080-NT tox | HT1080 IDH1KD tx | KB-V1 MDR tox | MCF10A rerep | SW480 rereplic | KB-3-1 tox
Cc1cc(CC(C)CC(C)(C)C)n(O)c(=O)c1 (configuration not stated) | / | / | i | 11µM* | ? | i
CN1CCC[C@@H](CC2c3ccccc3Sc3ccccc32)C1 | / | / | / | -1%[20.6 µM] | ? | /
CS(=O)(=O)N1CCc2ccc(NC(=O)C3CCCO3)cc2C1 (configuration not stated) | 5% | 7% | i | -1% | -4% | i
O=c1c2oc3ccccc3c2n(Cc2ccc(Cl)cc2)c(=O)n1Cc1ccco1 | / | / | i | / | / | i
CC1CCC(O)C/C1=C\C=C1/CCCC2(C)C1CCC2C(C)/C=C/C(C)C(C)C (configuration not stated) | / | / | / | 21µM* | ? | /
Cc1cc(N/N=C/c2ccc(O)cc2O)nc(-n2nc(C)cc2C)n1 | -30% | ? | ? | 5.2µM* | ? | ?
CCOC(=O)N1CCc2c(sc3c2c(=O)n(-c2ccc(CC)cc2)c(=O)n3CC(=O)NCC2CCCO2)C1 (configuration not stated) | -5% | -7% | ? | 0% | -4% | ?
COc1ccc(-n2cc(CNCCc3ncc(C)[nH]3)c(-c3ccccc3Cl)n2)cc1 | -18% | -2% | i | 7% | 17% | i
CC(=NCc1cccc(Cl)c1)c1nc(-c2ccco2)oc1O | 1% | -5% | i | ? | -9% | 5.8µM*
CC1(C)Cc2ccccc2-c2nnc(SCC(=O)Nc3nc4ccccc4s3)n21 | 1% | 5% | 3.3µM* | 2% | -3% | ?
O=C(Nc1ccc(Cl)c(Cl)c1)C1C2C=CC3(O2)C1C(=O)N(CCN1CCCCC1)C3C(=O)NC1CCCCC1 (configuration not stated) | 21µM* | ? | i | ? | ? | i
COc1ccc(-c2csc(NC(C)c3nc4cc(Cl)c(N5CCCCC5)cc4n3CCCO)n2)cc1 (configuration not stated) | ? | ? | i | ? | 0.15µM* | ?
CC1CCc2c(sc3nc(CN4CCOCC4)nc(Sc4ccccc4)c23)C1 (configuration not stated) | 15% | -2% | 8.2µM* | 2% | -8% | i
Cc1ccc(-c2noc(CCC(=O)NCCN3CCOCC3)n2)cc1 | 8% | 6% | i | 0% | -5% | i
COC(=O)c1cc(=O)nc(NN=C2c3ccccc3-c3ccccc32)s1 | ? | ? | i | / | / | i

Assay outcomes: PubChem BioAssay, National Center for Advancing Translational Sciences (NCATS)
